Laboratory results reported in PubChem BioAssay (EPA / NIEHS).
Values joined by “and” are separate entries in the source; they are usually repeats but may differ in a detail not shown here. Equal entries are not always repeated. Records with an inconclusive call do not appear. More than one record can exist for a structure, and the calls need not agree. Active and inactive are the calls of the source. Rule for the calls, unless noted: active = hit-call score of the fitted dose curve at least 0.9, where 1 is the maximum; inactive = score below 0.9.

How the values were obtained:
[1] = target: Estrogen-related receptor gamma (Homo sapiens) (UniProt P62508); assay: ATG_ERRg_TRANS: Attagene TRANS-FACTORIAL HepG2 Assay for human Estrogen-Related Receptor gamma (ERRg) (AID 2282977; active = hit-call score of the fitted dose curve at least 0.9, where 1 is the maximum;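 note: hits increase reporter signal over DMSO so potencies reflect activators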); details: HepG2 Attagene TRANS reporter, ERRg transactivation
Sequence of Estrogen-related receptor gamma (Homo sapiens) (P62508 whole entry, looked up, the tested form may be a part): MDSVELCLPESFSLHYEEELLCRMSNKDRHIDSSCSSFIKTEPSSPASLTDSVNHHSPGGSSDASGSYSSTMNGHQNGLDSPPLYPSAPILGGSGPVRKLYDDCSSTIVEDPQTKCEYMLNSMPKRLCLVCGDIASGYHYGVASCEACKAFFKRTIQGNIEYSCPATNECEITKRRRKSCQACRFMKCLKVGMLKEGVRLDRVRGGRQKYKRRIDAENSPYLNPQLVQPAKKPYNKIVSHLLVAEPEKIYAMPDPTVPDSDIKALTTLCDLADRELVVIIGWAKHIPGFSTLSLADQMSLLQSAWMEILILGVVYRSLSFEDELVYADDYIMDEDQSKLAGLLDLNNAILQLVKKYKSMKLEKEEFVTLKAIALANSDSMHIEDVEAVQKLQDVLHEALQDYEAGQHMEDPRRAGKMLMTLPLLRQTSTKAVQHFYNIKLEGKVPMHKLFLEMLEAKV
Summary of the method: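 Exogenous NR-Gal4 chimera activity was assessed in HepG2 cells bearing transfected GAL4-UAS reporters. After 24 h dosing, total RNA underwent RT-PCR, fluorescent primer extension and HpaI digestion before capillary electrophoresis, with gain of signal scored against DMSO.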

[2] = target: Glucocorticoid receptor (Homo sapiens) (UniProt P04150); assay: ATG_GR_TRANS: Attagene TRANS-FACTORIAL HepG2 Assay for human Glucocorticoid Receptor (GR) (AID 2282978; active = hit-call score of the fitted dose curve at least 0.9, where 1 is the maximum;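 note: activators score as hits since higher reporter transcript over DMSO is fitted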); details: HepG2 Attagene TRANS GR reporter, mRNA transcription
Sequence of Glucocorticoid receptor (Homo sapiens) (P04150 whole entry, looked up, the tested form may be a part): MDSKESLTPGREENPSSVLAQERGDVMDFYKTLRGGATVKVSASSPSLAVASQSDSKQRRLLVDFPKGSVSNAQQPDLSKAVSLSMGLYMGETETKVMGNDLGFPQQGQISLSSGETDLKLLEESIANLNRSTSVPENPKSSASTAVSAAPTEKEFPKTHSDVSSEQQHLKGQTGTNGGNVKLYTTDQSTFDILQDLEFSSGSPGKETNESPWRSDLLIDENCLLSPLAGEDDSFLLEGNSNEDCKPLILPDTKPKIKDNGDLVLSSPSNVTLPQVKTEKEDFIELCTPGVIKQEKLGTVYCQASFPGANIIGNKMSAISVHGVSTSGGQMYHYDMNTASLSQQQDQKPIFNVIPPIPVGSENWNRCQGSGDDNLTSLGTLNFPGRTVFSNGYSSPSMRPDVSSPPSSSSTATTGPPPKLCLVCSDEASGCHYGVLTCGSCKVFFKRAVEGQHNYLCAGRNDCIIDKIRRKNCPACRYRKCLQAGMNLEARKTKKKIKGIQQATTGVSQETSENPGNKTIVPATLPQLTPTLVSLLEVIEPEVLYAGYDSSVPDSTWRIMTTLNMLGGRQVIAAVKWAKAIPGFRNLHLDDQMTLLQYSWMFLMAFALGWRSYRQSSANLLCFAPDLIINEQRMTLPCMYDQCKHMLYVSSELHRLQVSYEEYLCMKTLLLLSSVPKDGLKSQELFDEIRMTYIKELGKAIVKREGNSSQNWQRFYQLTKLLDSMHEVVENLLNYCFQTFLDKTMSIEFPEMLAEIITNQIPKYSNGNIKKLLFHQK
Summary of the method: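 HepG2 transient transfection, multiple reporter units, GAL4-UAS under NR-GAL4 chimera control. 24 h treatment. Reporter mRNA by RT-PCR/CE fluorescence, DMSO as negative control.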

[3] = target: Bile acid receptor (Homo sapiens) (UniProt Q96RI1); assay: ATG_FXR_TRANS: Attagene TRANS-FACTORIAL HepG2 Assay for Farnesoid X Receptor (FXR) (AID 2282979; active = hit-call score of the fitted dose curve at least 0.9, where 1 is the maximum;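 note: hits raise reporter mRNA above DMSO so AC50 marks FXR activation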); details: HepG2 Attagene TRANS FXR-GAL4 reporter transcription
Sequence of Bile acid receptor (Homo sapiens) (Q96RI1 whole entry, looked up, the tested form may be a part): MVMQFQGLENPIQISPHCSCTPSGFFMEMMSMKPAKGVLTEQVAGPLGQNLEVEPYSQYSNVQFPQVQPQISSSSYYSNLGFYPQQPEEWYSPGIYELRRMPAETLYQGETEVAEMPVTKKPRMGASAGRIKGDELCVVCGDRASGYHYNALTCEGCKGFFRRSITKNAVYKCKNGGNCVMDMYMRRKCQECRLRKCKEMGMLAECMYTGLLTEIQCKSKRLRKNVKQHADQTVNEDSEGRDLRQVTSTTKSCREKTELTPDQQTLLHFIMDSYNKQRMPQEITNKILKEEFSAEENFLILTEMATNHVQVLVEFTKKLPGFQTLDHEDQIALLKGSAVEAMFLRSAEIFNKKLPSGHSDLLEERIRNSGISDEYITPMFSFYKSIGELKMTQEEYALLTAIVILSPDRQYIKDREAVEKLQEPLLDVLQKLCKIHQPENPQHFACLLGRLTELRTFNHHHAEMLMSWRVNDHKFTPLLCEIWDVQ
Summary of the method: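 HepG2 cells transiently transfected with reporter constructs in which a chimeric FXR-GAL4 protein drives a GAL4-UAS reporter; 24 h compound exposure. Reporter mRNA measured by RT-PCR, FAM labelling, HpaI digestion and capillary electrophoresis; gain-of-signal versus DMSO.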

[4] = target: Oxysterols receptor LXR-alpha (Homo sapiens) (UniProt Q13133); assay: ATG_LXRa_TRANS: Attagene TRANS-FACTORIAL HepG2 Assay for human Liver X Receptor alpha (LXRa) (AID 2282980; active = hit-call score of the fitted dose curve at least 0.9, where 1 is the maximum); details: HepG2 Attagene TRANS reporter, LXRa transactivation
Sequence of Oxysterols receptor LXR-alpha (Homo sapiens) (Q13133 whole entry, looked up, the tested form may be a part): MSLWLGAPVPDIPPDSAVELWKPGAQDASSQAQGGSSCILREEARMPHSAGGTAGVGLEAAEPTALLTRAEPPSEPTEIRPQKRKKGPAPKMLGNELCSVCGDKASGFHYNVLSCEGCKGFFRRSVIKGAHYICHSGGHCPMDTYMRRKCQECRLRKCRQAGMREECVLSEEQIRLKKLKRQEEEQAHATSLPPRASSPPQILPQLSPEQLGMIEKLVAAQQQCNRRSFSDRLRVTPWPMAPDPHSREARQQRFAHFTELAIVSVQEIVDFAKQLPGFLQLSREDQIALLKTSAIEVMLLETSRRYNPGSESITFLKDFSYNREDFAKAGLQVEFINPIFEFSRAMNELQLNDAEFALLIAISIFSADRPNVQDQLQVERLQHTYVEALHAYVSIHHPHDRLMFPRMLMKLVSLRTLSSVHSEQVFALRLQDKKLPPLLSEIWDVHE
Summary of the method: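 HepG2 cells were transiently transfected with multiplexed reporter units driven by chimeric LXRa–GAL4 fusion proteins, then dosed for 24 h. Reporter mRNA was quantified by RT-PCR, fluorescent labelling and capillary electrophoresis; gain of signal fitted against DMSO baseline.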

[5] = target: Oxysterols receptor LXR-beta (Homo sapiens) (UniProt P55055); assay: ATG_LXRb_TRANS: Attagene TRANS-FACTORIAL HepG2 Assay for human Liver X Receptor beta (LXRb) (AID 2282981; active = hit-call score of the fitted dose curve at least 0.9, where 1 is the maximum); details: HepG2 Attagene TRANS GAL4-LXRb reporter, mRNA
Sequence of Oxysterols receptor LXR-beta (Homo sapiens) (P55055 whole entry, looked up, the tested form may be a part): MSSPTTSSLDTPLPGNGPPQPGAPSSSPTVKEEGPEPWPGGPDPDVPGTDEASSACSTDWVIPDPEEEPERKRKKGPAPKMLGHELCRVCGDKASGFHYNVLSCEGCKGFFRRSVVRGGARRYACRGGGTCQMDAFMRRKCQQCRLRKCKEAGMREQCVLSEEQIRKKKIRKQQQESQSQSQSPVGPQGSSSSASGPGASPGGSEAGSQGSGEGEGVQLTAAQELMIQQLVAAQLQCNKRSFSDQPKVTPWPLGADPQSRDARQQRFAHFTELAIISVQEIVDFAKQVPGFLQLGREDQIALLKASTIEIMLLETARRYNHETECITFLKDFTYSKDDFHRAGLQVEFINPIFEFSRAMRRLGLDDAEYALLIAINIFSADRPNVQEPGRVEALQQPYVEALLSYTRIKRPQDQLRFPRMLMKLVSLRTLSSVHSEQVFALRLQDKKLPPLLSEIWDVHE
Summary of the method: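 Liver-derived HepG2 cells transfected with Gal4-responsive reporters were dosed for 24 h. Activation was scored as rise in reporter mRNA, by RT-PCR and capillary electrophoresis, above DMSO baseline.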

[6] = target: Hepatocyte nuclear factor 4-alpha (Homo sapiens) (UniProt P41235); assay: ATG_HNF4a_TRANS: Attagene TRANS-FACTORIAL HepG2 Assay for human Hepatocyte Nuclear Factor 4 alpha (HNF4a) (AID 2282982; active = hit-call score of the fitted dose curve at least 0.9, where 1 is the maximum); details: HepG2 HNF4a transactivation reporter, mRNA readout
Sequence of Hepatocyte nuclear factor 4-alpha (Homo sapiens) (P41235 whole entry, looked up, the tested form may be a part): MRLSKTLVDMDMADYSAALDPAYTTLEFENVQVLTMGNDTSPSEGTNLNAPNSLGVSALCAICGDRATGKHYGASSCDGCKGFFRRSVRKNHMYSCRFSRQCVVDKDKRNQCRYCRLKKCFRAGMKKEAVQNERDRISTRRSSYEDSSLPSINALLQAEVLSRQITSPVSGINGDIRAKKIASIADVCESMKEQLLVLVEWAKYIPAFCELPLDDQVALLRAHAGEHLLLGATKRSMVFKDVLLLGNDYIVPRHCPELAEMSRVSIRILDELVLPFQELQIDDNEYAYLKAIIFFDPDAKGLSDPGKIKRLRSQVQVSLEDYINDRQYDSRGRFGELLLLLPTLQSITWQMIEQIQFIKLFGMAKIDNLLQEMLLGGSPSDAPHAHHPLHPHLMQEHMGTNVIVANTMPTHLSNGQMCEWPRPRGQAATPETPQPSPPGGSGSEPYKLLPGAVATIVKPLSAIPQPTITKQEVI
Summary of the method: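 Using HepG2 liver cells transfected with GAL4-UAS reporter units, chemical-induced mRNA increases were assessed after 24 hours. Fluorescent RT-PCR fragments were separated by capillary electrophoresis and compared with DMSO negative controls.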

[7] = ATG_M_06_TRANS: Attagene TRANS-FACTORIAL HepG2 Assay for M06 Transcription Factor (Internal Marker) (AID 2282983; active = hit-call score of the fitted dose curve at least 0.9, where 1 is the maximum); details: HepG2 Attagene TRANS M06 internal marker reporter
Summary of the method: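 In this multiplexed HepG2 system, compounds are incubated 24 h with cells carrying GAL4-UAS reporter units. Reporter RNA is amplified and resolved by capillary electrophoresis, and induction is scored against DMSO.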

[8] = ATG_M_32_TRANS: Attagene TRANS-FACTORIAL HepG2 Assay for M32 Transcription Factor (Internal Marker) (AID 2282984; active = hit-call score of the fitted dose curve at least 0.9, where 1 is the maximum;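 note: transcript level of a background control reporter unit measured by RT-PCR and capillary electrophoresis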); details: HepG2 Attagene TRANS M32 internal marker reporter
Summary of the method: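 Fluorescence-detected mRNA induction, HepG2 liver cells, 24 h after dosing. Multiple GAL4-UAS reporter units introduced by transient transfection; background-control endpoint analysed for gain of signal against DMSO.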

[9] = target: Nuclear receptor subfamily 4 group A member 2 (Homo sapiens) (UniProt P43354); assay: ATG_NURR1_TRANS: Attagene TRANS-FACTORIAL HepG2 Assay for human Nuclear Receptor Related Protein 1 (NURR1) (AID 2282985; active = hit-call score of the fitted dose curve at least 0.9, where 1 is the maximum); details: HepG2 Attagene TRANS reporter, mRNA readout
Summary of the method: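 Chimeric NR-Gal4 proteins were expressed in human HepG2 cells bearing GAL4-UAS reporter units, and induced reporter mRNA was quantified 24 h post-dosing by RT-PCR and capillary electrophoresis.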

[10] = target: Transcriptional activator Myb (Homo sapiens) (UniProt P10242); assay: ATG_Myb_CIS: Attagene CIS-FACTORIAL HepG2 Assay for human Myeloblastosis (Myb) Proto-Oncogene Transcription Factor (AID 2282986); details: HepG2 Attagene CIS-FACTORIAL Myb reporter transcription; actives raise or lower the signal
Sequence of Transcriptional activator Myb (Homo sapiens) (P10242 whole entry, looked up): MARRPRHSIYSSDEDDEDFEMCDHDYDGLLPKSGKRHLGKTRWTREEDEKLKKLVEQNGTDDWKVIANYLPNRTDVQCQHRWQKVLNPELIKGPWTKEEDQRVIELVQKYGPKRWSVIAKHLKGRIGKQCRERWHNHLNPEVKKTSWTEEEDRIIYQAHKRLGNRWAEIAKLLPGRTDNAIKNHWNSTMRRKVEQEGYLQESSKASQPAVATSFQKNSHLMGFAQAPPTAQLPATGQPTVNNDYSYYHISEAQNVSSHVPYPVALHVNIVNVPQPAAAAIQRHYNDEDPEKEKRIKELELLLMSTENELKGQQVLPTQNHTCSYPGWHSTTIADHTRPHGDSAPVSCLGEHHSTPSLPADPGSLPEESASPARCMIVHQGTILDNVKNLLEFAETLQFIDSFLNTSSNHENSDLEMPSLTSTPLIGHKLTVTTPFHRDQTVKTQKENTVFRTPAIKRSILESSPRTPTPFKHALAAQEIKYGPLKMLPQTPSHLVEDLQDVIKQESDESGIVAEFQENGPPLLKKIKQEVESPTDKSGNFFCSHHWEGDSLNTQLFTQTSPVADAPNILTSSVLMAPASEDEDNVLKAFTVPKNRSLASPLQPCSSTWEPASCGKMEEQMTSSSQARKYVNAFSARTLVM
Summary of the method: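 Multiplexed cis-reporter system in HepG2: transient transfection, 24 h treatment, mRNA readout by RT-PCR and capillary electrophoresis. Both increases and decreases are scored versus DMSO negative control.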

[11] = target: Nuclear respiratory factor 1 (Homo sapiens) (UniProt Q16656); assay: ATG_NRF1_CIS: Attagene CIS-FACTORIAL HepG2 Assay for human Nuclear Respiratory Factor 1 (NRF1) Orphan Gene (AID 2282987); details: HepG2 NRF1 cis-element reporter, Attagene multiplex; actives raise or lower the signal
Summary of the method: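 Endogenous factor activity was captured via cis-element-driven reporter transcripts in HepG2 cells. Following 24 h chemical treatment, transcripts were quantified by RT-PCR and capillary electrophoresis.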

[12] = target: Myc proto-oncogene protein (Homo sapiens) (UniProt P01106); assay: ATG_Myc_CIS: Attagene CIS-FACTORIAL HepG2 Assay for human Myelocytomatosis (Myc) Proto-Oncogene Transcription Factor (AID 2282990); details: HepG2, Attagene cis-reporter transcription factor activity; actives raise or lower the signal
Sequence of Myc proto-oncogene protein (Homo sapiens) (P01106 whole entry, looked up): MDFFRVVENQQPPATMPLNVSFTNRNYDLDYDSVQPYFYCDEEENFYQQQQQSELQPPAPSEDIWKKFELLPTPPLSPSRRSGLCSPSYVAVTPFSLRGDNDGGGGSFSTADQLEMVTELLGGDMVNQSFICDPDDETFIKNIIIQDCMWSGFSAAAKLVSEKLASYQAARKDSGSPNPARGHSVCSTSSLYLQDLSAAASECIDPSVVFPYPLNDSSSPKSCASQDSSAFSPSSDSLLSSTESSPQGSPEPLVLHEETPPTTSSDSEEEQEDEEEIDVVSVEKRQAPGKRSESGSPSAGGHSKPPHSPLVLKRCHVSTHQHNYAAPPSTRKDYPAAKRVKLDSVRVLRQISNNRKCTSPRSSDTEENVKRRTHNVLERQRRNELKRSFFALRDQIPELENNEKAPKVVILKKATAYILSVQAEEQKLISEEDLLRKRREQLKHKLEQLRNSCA
Summary of the method: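 Multiplexed cis-reporter transcription in HepG2 cells after 24 h chemical treatment. Reporter mRNA measured by RT-PCR and capillary electrophoresis fluorescence; activity fitted bidirectionally against DMSO control.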

[13] = ATG_NF_kB_CIS: Attagene CIS-FACTORIAL HepG2 Assay for human Nuclear Factor Kappa B (NF-kB) (AID 2282991); details: HepG2 Attagene cis-factorial NF-kB reporter mRNA; actives raise or lower the signal
Summary of the method: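 After 24 h compound incubation, transfected HepG2 cells yield total RNA; reporter cDNA is PCR-amplified, end-labelled with 6-FAM, HpaI-digested and analysed on a genetic analyser. Endogenous factor activity, DMSO-referenced bidirectional fit.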

[14] = ATG_NRF2_ARE_CIS: Attagene CIS-FACTORIAL HepG2 Assay for human Nuclear Factor Erythroid 2 Related Factor 2 (NFR2) response to Antioxidant Response Elements (ARE) (AID 2282992); details: HepG2 Attagene ARE/NRF2 reporter, transcription factor activity; actives raise or lower the signal
Summary of the method: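 Endogenous transcription factor activity read out as reporter transcript levels (RT-PCR plus capillary electrophoresis, fluorescence) in transiently transfected HepG2 cells. Measured at 24 h after dosing; gain or loss of signal fitted versus DMSO.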

[15] = ATG_Oct_MLP_CIS: Attagene CIS-FACTORIAL HepG2 Assay for human Octamer-Binding Transcription Factor (Oct) (AID 2282993); details: HepG2 Attagene cis-factorial Oct reporter, mRNA; actives raise or lower the signal
Summary of the method: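 Using HepG2 cells bearing transfected cis-reporter constructs, mRNA induction was read after 24 h by fluorescent RT-PCR and capillary electrophoresis, with DMSO defining baseline for gain- or loss-of-signal fits.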

[16] = BSK_3C_TissueFactor: BioMAP Diversity Plus: 3C Assay for Tissue Factor Biomarker Activity (AID 2282997); details: BioMAP 3C HUVEC, tissue factor biomarker readout; actives raise or lower the signal
Summary of the method: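 Readout: Tissue Factor ELISA. Cells: human primary umbilical vein endothelium. Time: 24 h after dosing. Analysis: bidirectional fit, DMSO baseline.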

[17] = BSK_3C_uPAR: BioMAP Diversity Plus: 3C Assay for Urokinase-type plasminogen activator receptor (uPAR) Biomarker Activity (AID 2282998); details: BioMAP 3C HUVEC, uPAR biomarker ELISA; actives raise or lower the signal
Summary of the method: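 In this endothelial cell-based assay, human umbilical vein primary cells were treated with chemicals and harvested at 24 h. uPAR was quantified using ELISA, with gains or losses fitted relative to DMSO controls.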

[18] = ATG_NFI_CIS: Attagene CIS-FACTORIAL HepG2 Assay for human Nuclear Factor I (NFI) (AID 2282989); details: HepG2 cis-regulatory reporter, NFI response element transcription; actives raise or lower the signal
Summary of the method: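 Transfected HepG2 liver cells, exposed 24 h, supplied total RNA for oligo(dT) reverse transcription and reporter-specific PCR. Labelled, HpaI-cut fragments were sized by capillary electrophoresis; DMSO set the baseline for bidirectional fitting.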

[19] = target: Cellular tumor antigen p53 (Homo sapiens) (UniProt P04637); assay: ATG_p53_CIS: Attagene CIS-FACTORIAL HepG2 Assay for human p53 Transcription Factor (AID 2282994); details: HepG2 p53 cis-element reporter, Attagene mRNA; actives raise or lower the signal
Sequence of Cellular tumor antigen p53 (Homo sapiens) (P04637 whole entry, looked up): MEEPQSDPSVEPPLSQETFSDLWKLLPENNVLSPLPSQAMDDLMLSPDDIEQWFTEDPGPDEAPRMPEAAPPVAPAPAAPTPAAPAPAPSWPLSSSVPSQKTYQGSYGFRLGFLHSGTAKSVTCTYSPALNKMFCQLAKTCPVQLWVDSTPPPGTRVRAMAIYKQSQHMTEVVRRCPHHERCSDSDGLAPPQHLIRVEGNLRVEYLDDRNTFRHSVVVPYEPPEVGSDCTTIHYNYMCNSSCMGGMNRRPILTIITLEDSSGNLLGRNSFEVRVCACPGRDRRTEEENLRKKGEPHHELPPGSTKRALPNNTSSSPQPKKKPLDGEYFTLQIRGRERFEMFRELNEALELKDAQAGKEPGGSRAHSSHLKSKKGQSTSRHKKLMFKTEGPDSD
Summary of the method: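 Endogenous p53 activity read in transiently transfected HepG2 from a cis-element-driven reporter transcript after 24 h exposure. RNA reverse-transcribed, PCR-amplified, fluorescently labelled and sized by capillary electrophoresis; gain or loss fitted against DMSO baseline.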

Measured: AC50

O=C1C2(Cl)C3(Cl)C4(Cl)C(Cl)(Cl)C5(Cl)C3(Cl)C1(Cl)C5(Cl)C24Cl (stereo not given)
inactive: [1] | [2] | [3] | [4] | [5] | [6] | [7] | [8] | [9] | [10] | [11] | [12] | [13] | [14] | [15]
active: [3] 4.29 µM and 8.79 µM and 10.4 µM | [9] 18.9 µM | [13] 16.5 µM | [14] 6.04 µM | [15] 16.7 µM | [16] 7.03 µM | [17] 7.28 µM

COP(=O)(OC)OC
not listed: [2] | [3] | [9] | [16] | [17]
inactive: all other assays above

CCc1ccccc1C
not listed: [6] | [9] | [11] | [16] | [17]
inactive: all other assays above

BrCCBr
not listed: [3] | [6] | [7] | [8] | [19]
inactive: all other assays above

NC(=O)O
not listed: [2] | [3] | [7] | [14]
inactive: all other assays above

CN(C)P(=O)(N(C)C)N(C)C
not listed: [2] | [9] | [11] | [13] | [14] | [16] | [17]
inactive: all other assays above

Nc1cccc(Cl)c1
inactive: [1] | [5] | [8] | [9] | [10] | [11] | [12] | [13] | [14] | [15]

CCOP(=S)(OCC)SCCS(=O)(=O)CC
not listed: [6] | [7] | [8] | [9] | [14] | [18]
inactive: all other assays above

COP(=S)(OC)Oc1ccc(S(=O)(=O)N(C)C)cc1
not listed: [2] | [3] | [8] | [9] | [11] | [13] | [14]
inactive: all other assays above

COP(=O)(OC)O/C(=C\Cl)c1cc(Cl)c(Cl)cc1Cl
inactive: [1] | [3] | [7] | [8] | [18] | [13]
active: [9] 115 µM | [10] 170 µM | [11] 66.2 µM | [12] 180 µM | [15] 27.6 µM | [19] 161 µM

O=[N+]([O-])c1ccc(O)c([N+](=O)[O-])c1
not listed: [2] | [3] | [6] | [8] | [9] | [11] | [18]
inactive: all other assays above

c1ccc(N=NNc2ccccc2)cc1
active: [9] 39.7 µM | [12] 168 µM | [14] 30.9 µM | [15] 117 µM
inactive: [1] | [4] | [6] | [7] | [10] | [11]

COc1cc(-c2ccc(N)c(OC)c2)ccc1N
active: [15] 27.5 µM and 28.5 µM | [16] 4.68 µM and 3.97 µM
not listed: [2] | [3] | [4] | [6] | [8] | [18]
inactive: all other assays above

COc1ccccc1OC
not listed: [3] | [6] | [16] | [17] | [18]
inactive: all other assays above

CCOP(=S)(OCC)Oc1ccc(S(C)=O)cc1 (stereo not given)
not listed: [2] | [3] | [6] | [7] | [8] | [9] | [13] | [19]
inactive: all other assays above

CCN(CC)C(=O)Cl
not listed: [2] | [4] | [9] | [16] | [17]
inactive: all other assays above

Oc1c(I)cc(I)cc1I
active: [3] 100 µM | [9] 100 µM | [15] 34.5 µM | [17] 10.5 µM
not listed: [4] | [5] | [11] | [18] | [19]
inactive: all other assays above

OCc1ccco1
not listed: [2] | [3] | [5] | [8] | [9] | [14]
inactive: all other assays above

C(=NC1CCCCC1)=NC1CCCCC1
inactive: [1] | [4] | [7] | [10] | [18] | [12] | [13] | [14]
active: [15] 5.24 µM | [16] 34 µM | [17] 9.69 µM
